Measured values: the supplement of paper PMC9694430

Key:
Assay in all cases: thermal shift delta Tm vs DMSO control; higher = stronger stabilization (binding)
Conditions in all cases: 12.5 µM; protein concentration 2 µM
LOC_OS01G57100-cb003 = system: LOC_OS01G57100-cb003
Outline: (§1)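 Rice kinase domain constructs, made in E. coli and purified, were placed in 96-well plates at 2 μM in 19.5 μl of 100 mM potassium phosphate pH 7.5, 150 mM NaCl, 10% glycerol and 5 × SYPRO Orange, with compound in DMSO. A temperature ramp from 25°C to 95°C at 0.05°C/s was used for differential scanning fluorimetry. The melting temperature shift is a triplicate mean compared with DMSO-only protein, derived from Boltzmann fits.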

LOC_OS01G60330-cb001 = system: LOC_OS01G60330-cb001
Outline: as §1

LOC_OS01G60700-cb002 = system: LOC_OS01G60700-cb002
Outline: as §1

LOC_OS01G63280-cb003 = system: LOC_OS01G63280-cb003
Outline: as §1

LOC_OS01G67340-cb003 = system: LOC_OS01G67340-cb003
Outline: as §1

LOC_OS01G70970-cb002 = system: LOC_OS01G70970-cb002
Outline: as §1

LOC_OS02G07810-cb001 = system: LOC_OS02G07810-cb001
Outline: as §1

LOC_OS02G08530-cb003 = system: LOC_OS02G08530-cb003
Outline: as §1

LOC_OS02G14120-cb001 = system: LOC_OS02G14120-cb001
Outline: as §1

LOC_OS02G17970-cb001 = system: LOC_OS02G17970-cb001
Outline: as §1

LOC_OS02G45750-cb003 = system: LOC_OS02G45750-cb003
Outline: as §1

LOC_OS02G54510-cb004 = system: LOC_OS02G54510-cb004
Outline: as §1

LOC_OS03G04050-cb001 = system: LOC_OS03G04050-cb001
Outline: as §1

LOC_OS03G12390-cb001 = system: LOC_OS03G12390-cb001
Outline: as §1

LOC_OS03G27990-cb004 = system: LOC_OS03G27990-cb004
Outline: as §1

LOC_OS03G50450-cb001 = system: LOC_OS03G50450-cb001
Outline: as §1

LOC_OS03G50810-cb003 = system: LOC_OS03G50810-cb003
Outline: as §1

LOC_OS04G35114-cb001 = system: LOC_OS04G35114-cb001
Outline: as §1

LOC_OS04G38480-cb003 = system: T1, LOC_OS04G38480-cb003
T1 sequence (whole entry): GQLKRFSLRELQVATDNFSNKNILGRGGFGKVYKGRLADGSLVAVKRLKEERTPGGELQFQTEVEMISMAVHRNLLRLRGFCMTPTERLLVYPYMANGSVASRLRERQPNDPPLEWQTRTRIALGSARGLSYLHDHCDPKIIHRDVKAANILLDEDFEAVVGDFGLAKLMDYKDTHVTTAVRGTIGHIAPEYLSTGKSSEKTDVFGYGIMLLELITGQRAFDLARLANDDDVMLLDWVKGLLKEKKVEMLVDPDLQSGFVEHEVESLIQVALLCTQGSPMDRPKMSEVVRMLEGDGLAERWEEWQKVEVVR
Outline: as §1

LOC_OS04G41100-cb001 = system: T2, LOC_OS04G41100-cb001
T2 sequence (whole entry): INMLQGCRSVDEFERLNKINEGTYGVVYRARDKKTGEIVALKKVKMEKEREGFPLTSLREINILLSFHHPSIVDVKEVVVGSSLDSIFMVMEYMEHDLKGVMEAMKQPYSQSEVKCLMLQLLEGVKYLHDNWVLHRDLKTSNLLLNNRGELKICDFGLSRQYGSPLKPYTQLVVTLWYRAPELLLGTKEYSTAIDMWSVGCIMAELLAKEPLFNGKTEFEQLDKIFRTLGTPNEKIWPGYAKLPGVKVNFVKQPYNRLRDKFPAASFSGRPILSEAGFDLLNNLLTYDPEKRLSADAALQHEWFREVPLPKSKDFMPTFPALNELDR
Outline: as §1
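Also: purified Escherichia coli-expressed rice kinase domain construct.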

| Compound | thermal shift delta Tm (LOC_OS01G57100-cb003) | thermal shift delta Tm (LOC_OS01G60330-cb001) | thermal shift delta Tm (LOC_OS01G60700-cb002) | thermal shift delta Tm (LOC_OS01G63280-cb003) | thermal shift delta Tm (LOC_OS01G67340-cb003) | thermal shift delta Tm (LOC_OS01G70970-cb002) | thermal shift delta Tm (LOC_OS02G07810-cb001) | thermal shift delta Tm (LOC_OS02G08530-cb003) | thermal shift delta Tm (LOC_OS02G14120-cb001) | thermal shift delta Tm (LOC_OS02G17970-cb001) | thermal shift delta Tm (LOC_OS02G45750-cb003) | thermal shift delta Tm (LOC_OS02G54510-cb004) | thermal shift delta Tm (LOC_OS03G04050-cb001) | thermal shift delta Tm (LOC_OS03G12390-cb001) | thermal shift delta Tm (LOC_OS03G27990-cb004) | thermal shift delta Tm (LOC_OS03G50450-cb001) | thermal shift delta Tm (LOC_OS03G50810-cb003) | thermal shift delta Tm (LOC_OS04G35114-cb001) | thermal shift delta Tm (LOC_OS04G38480-cb003) | thermal shift delta Tm (LOC_OS04G41100-cb001) |
| --- | --- | --- | --- | --- | --- | --- | --- | --- | --- | --- | --- | --- | --- | --- | --- | --- | --- | --- | --- | --- |
| CCN(CC)CCNC(=O)c1c(C)[nH]c(/C=C2\C(=O)Nc3ccc(-c4csc(-c5ccccc5)n4)cc32)c1C [Amcasertib (BBI503)] | 0.34 °C | 0.8 °C | -0.11 °C | 0.21 °C | 0.03 °C | 0.3 °C | -0.19 °C | 3.7 °C | 4.69 °C | -0.15 °C | 0 °C | 0.74 °C | 0.42 °C | 0.16 °C | 0.77 °C | 1.61 °C | 7.41 °C | 15 °C | 1.78 °C | 0.78 °C |
| CC(C)(CCCCCC(O)CCCCCC(C)(C)C(=O)O)C(=O)O | -0.51 °C | 1.18 °C | 0.87 °C | -0.01 °C | 0.52 °C | 0.21 °C | 0.4 °C | 0.32 °C | 0.05 °C | 0.59 °C | 0.72 °C | 0.34 °C | 0.51 °C | -0.22 °C | 0.25 °C | 0.67 °C | 0.41 °C | 0.9 °C | 2.27 °C | 0.2 °C |
| Cc1cccc(CC(=O)N2CCc3c2ccc(-c2cn(C)c4ncnc(N)c24)c3F)n1 | 1.41 °C | 0.28 °C | 1.1 °C | 5.6 °C | 3.56 °C | 0.24 °C | 0.39 °C | 0.71 °C | 1.09 °C | 1.12 °C | 1.87 °C | 0.61 °C | 0.63 °C | 0.44 °C | 0.12 °C | 0.29 °C | 0.3 °C | 0.7 °C | 3.73 °C | 0.27 °C |
| CNC(=O)CN1CCC(Oc2cc3c(Nc4cccc(Cl)c4F)ncnc3cc2OC)CC1 [Sapitinib (AZD8931)] | 0.77 °C | 0.15 °C | 0.56 °C | 0.07 °C | -0.27 °C | -0.1 °C | 0.32 °C | 0.51 °C | 2.09 °C | -0.13 °C | 0.58 °C | 0.5 °C | -0.02 °C | 0.79 °C | 0.05 °C | 0.05 °C | 0.22 °C | 3.22 °C | 0.11 °C | 0.35 °C |
| COc1ncc(-c2cc(-c3ncc(CN4C[C@@H](C)O[C@@H](C)C4)o3)c3cn[nH]c3c2)cc1NS(C)(=O)=O | 1.25 °C | 1.42 °C | 1.12 °C | 0.17 °C | 1.4 °C | 0.12 °C | 0.69 °C | 0.78 °C | -0.2 °C | 0.21 °C | 0.86 °C | 0.25 °C | 0.39 °C | -0.09 °C | 0.23 °C | 0.64 °C | 0.71 °C | 1.06 °C | 0.79 °C | 0.49 °C |
| COc1ncc(-c2ccc3nccc(-c4ccnnc4)c3c2)cc1NS(=O)(=O)c1ccc(F)cc1F | 2.01 °C | 0.36 °C | 1.17 °C | 0.66 °C | 1.24 °C | 0.34 °C | 1.43 °C | 0.74 °C | 0.78 °C | 1.75 °C | 1.38 °C | 0.45 °C | 0.9 °C | 0.76 °C | 0.69 °C | 1.26 °C | 1.09 °C | 2.35 °C | 1.39 °C | 0.74 °C |
